Common to all, as to test: PBM; 200 nM protein, PBS
What all share (settings): dsDNA, one strand shown

For experiment [1], the target named is HOXC9 (Homo sapiens, UniProt P31274 178-260, K195R).
In another experiment the target is T1, NKX2-6 (Homo sapiens, UniProt A6NCS4 118-204, R150C).
T1 sequence: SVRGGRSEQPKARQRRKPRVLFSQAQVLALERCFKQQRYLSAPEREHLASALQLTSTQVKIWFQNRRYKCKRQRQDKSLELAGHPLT

Experiment [2] has as its target HOXC9 (Homo sapiens, UniProt P31274 178-260).
Experiment [3] deals with ALX1 (Homo sapiens, UniProt Q15699 118-204, L144V).
The target of experiment [4] is HOXC9 (Homo sapiens, UniProt P31274 178-260, R193K).
The target of experiment [5] is ALX1 (Homo sapiens, UniProt Q15699 118-204, L144R).
Experiment [6] has as its target HOXC9 (Homo sapiens, UniProt P31274 178-260, R222W).
Experiment [7] deals with ALX1 (Homo sapiens, UniProt Q15699 118-204).
In experiment [8] the target is HOXD13 (Homo sapiens, UniProt P35453 263-343, T313R).
Experiment [9] concerns the target HOXD13 (Homo sapiens, UniProt P35453 263-343).
Experiment [10] has as its target HOXD13 (Homo sapiens, UniProt P35453 263-343, T313A).
For experiment [11], the target named is ALX3 (Homo sapiens, UniProt O95076 139-225, N203Q).
The target of experiment [12] is ALX3 (Homo sapiens, UniProt O95076 139-225).
Experiment [13] addresses VAX1 (Homo sapiens, UniProt Q5SQQ9 86-172).
Experiment [14] has as its target ALX3 (Homo sapiens, UniProt O95076 139-225, L168Q).
The target of experiment [15] is ALX3 (Homo sapiens, UniProt O95076 139-225, L168V).
Experiment [16] addresses VAX1 (Homo sapiens, UniProt Q5SQQ9 86-172, T142I).
Experiment [17] deals with ALX3 (Homo sapiens, UniProt O95076 139-225, N203S).
For experiment [18], the target named is VAX1 (Homo sapiens, UniProt Q5SQQ9 86-172, K157R).
The target of experiment [19] is MSX2 (Homo sapiens, UniProt P35548 130-214, R199I).
Experiment [20] has as its target MSX2 (Homo sapiens, UniProt P35548 130-214).
Experiment [21] deals with MSX2 (Homo sapiens, UniProt P35548 130-214, F161Y).
The target of experiment [22] is PROP1 (Homo sapiens, UniProt O75360 56-141).
Experiment [23] addresses PROP1 (Homo sapiens, UniProt O75360 56-141, R99H).
For experiment [24], the target named is PROP1 (Homo sapiens, UniProt O75360 56-141, F88S).
For experiment [25], the target named is HOXA2 (Homo sapiens, UniProt O43364 129-215, R185T).
The target of experiment [26] is HOXA2 (Homo sapiens, UniProt O43364 129-215, R185K).
In experiment [27] the target is HOXA2 (Homo sapiens, UniProt O43364 129-215, Y150S).
In experiment [28] the target is HOXA2 (Homo sapiens, UniProt O43364 129-215).

10 sequences from publication PMC11006913 can be followed below.

Sequence of HOXC9 (Homo sapiens, UniProt P31274 178-260, K195R) (P31274 178-260 K195R): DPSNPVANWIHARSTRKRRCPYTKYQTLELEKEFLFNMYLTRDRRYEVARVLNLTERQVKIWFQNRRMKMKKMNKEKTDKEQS
Sequence of HOXC9 (Homo sapiens, UniProt P31274 178-260, R193K) (P31274 178-260 R193K): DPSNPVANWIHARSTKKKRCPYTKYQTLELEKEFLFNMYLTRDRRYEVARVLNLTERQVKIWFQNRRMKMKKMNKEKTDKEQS
Sequence of HOXC9 (Homo sapiens, UniProt P31274 178-260) (P31274 178-260): as the sequence (P31274 178-260 R193K) above, with K16R counted along it
Sequence of HOXC9 (Homo sapiens, UniProt P31274 178-260, R222W) (P31274 178-260 R222W): as the sequence (P31274 178-260 R193K) above, with K16R, R45W counted along it
Sequence of ALX3 (Homo sapiens, UniProt O95076 139-225, L168Q) (O95076 139-225 L168Q): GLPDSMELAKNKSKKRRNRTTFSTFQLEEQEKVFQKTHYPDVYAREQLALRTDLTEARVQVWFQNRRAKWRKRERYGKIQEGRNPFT
Sequence of ALX3 (Homo sapiens, UniProt O95076 139-225, L168V) (O95076 139-225 L168V): as the sequence (O95076 139-225 L168Q) above, with Q30V counted along it
Sequence of ALX3 (Homo sapiens, UniProt O95076 139-225) (O95076 139-225): as the sequence (O95076 139-225 L168Q) above, with Q30L counted along it
Sequence of HOXD13 (Homo sapiens, UniProt P35453 263-343) (P35453 263-343): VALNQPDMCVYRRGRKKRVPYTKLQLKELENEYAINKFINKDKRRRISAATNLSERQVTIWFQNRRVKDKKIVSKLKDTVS
Sequence of HOXD13 (Homo sapiens, UniProt P35453 263-343, T313R) (P35453 263-343 T313R): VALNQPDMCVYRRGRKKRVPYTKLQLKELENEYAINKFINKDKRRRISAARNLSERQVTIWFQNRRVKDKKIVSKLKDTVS
Sequence of ALX3 (Homo sapiens, UniProt O95076 139-225, N203S) (O95076 139-225 N203S): as the sequence (O95076 139-225 L168Q) above, with Q30L, N65S counted along it
Sequence of ALX3 (Homo sapiens, UniProt O95076 139-225, N203Q) (O95076 139-225 N203Q): as the sequence (O95076 139-225 L168Q) above, with Q30L, N65Q counted along it
Sequence of HOXD13 (Homo sapiens, UniProt P35453 263-343, T313A) (P35453 263-343 T313A): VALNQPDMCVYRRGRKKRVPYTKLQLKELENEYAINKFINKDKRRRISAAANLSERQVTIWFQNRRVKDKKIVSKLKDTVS
Sequence of VAX1 (Homo sapiens, UniProt Q5SQQ9 86-172, T142I) (Q5SQQ9 86-172 T142I): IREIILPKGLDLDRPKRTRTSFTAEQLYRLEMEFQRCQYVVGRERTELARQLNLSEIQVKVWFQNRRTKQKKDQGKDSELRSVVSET
Sequence of HOXA2 (Homo sapiens, UniProt O43364 129-215) (O43364 129-215): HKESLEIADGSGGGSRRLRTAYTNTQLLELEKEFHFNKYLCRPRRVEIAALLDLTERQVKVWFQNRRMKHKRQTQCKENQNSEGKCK
Sequence of HOXA2 (Homo sapiens, UniProt O43364 129-215, Y150S) (O43364 129-215 Y150S): as the sequence (O43364 129-215) above, with Y22S counted along it
Sequence of MSX2 (Homo sapiens, UniProt P35548 130-214, F161Y) (P35548 130-214 F161Y): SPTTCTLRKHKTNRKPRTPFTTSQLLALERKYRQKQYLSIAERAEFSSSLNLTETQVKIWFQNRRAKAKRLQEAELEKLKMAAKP
Sequence of PROP1 (Homo sapiens, UniProt O75360 56-141) (O75360 56-141): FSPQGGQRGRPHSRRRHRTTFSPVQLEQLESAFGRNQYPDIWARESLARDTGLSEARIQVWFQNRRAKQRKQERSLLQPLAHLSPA
Sequence of PROP1 (Homo sapiens, UniProt O75360 56-141, R99H) (O75360 56-141 R99H): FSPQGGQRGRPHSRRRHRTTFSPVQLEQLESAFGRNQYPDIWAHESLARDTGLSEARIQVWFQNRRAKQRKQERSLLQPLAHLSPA
Sequence of MSX2 (Homo sapiens, UniProt P35548 130-214) (P35548 130-214): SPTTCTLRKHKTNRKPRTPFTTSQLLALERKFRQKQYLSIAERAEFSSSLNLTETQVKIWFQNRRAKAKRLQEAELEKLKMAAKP
Sequence of VAX1 (Homo sapiens, UniProt Q5SQQ9 86-172, K157R) (Q5SQQ9 86-172 K157R): as the sequence (Q5SQQ9 86-172 T142I) above, with I57T, K72R counted along it
Sequence of ALX1 (Homo sapiens, UniProt Q15699 118-204, L144R) (Q15699 118-204 L144R): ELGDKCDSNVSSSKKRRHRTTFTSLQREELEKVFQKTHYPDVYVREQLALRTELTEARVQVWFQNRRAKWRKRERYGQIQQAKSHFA
Sequence of PROP1 (Homo sapiens, UniProt O75360 56-141, F88S) (O75360 56-141 F88S): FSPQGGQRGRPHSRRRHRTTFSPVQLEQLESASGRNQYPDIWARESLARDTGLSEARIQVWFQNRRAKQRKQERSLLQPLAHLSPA
Sequence of VAX1 (Homo sapiens, UniProt Q5SQQ9 86-172) (Q5SQQ9 86-172): as the sequence (Q5SQQ9 86-172 T142I) above, with I57T counted along it
Sequence of HOXA2 (Homo sapiens, UniProt O43364 129-215, R185K) (O43364 129-215 R185K): as the sequence (O43364 129-215) above, with R57K counted along it
Sequence of ALX1 (Homo sapiens, UniProt Q15699 118-204, L144V) (Q15699 118-204 L144V): as the sequence (Q15699 118-204 L144R) above, with R27V counted along it
Sequence of ALX1 (Homo sapiens, UniProt Q15699 118-204) (Q15699 118-204): as the sequence (Q15699 118-204 L144R) above, with R27L counted along it
Sequence of HOXA2 (Homo sapiens, UniProt O43364 129-215, R185T) (O43364 129-215 R185T): as the sequence (O43364 129-215) above, with R57T counted along it
Sequence of MSX2 (Homo sapiens, UniProt P35548 130-214, R199I) (P35548 130-214 R199I): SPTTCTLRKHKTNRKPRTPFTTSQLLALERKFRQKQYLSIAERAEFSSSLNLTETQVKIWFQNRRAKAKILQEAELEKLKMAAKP

Take CCGGGTAC: the binding signal with HOXC9 [1] is 9.59 upbm affinity estimate (log intensity, higher = more binding, comparable within an allelic series); with NKX2-6 it was 9.58 upbm affinity estimate (log intensity, higher = more binding, comparable within an allelic series); with HOXC9 [2], 9.74 upbm affinity estimate (log intensity, higher = more binding, comparable within an allelic series); in the experiment with ALX1 [3], 6.43 upbm affinity estimate (log intensity, higher = more binding, comparable within an allelic series); with HOXC9 [4], 9.61 upbm affinity estimate (log intensity, higher = more binding, comparable within an allelic series); in the experiment with ALX1 [5] it was 6.2 upbm affinity estimate (log intensity, higher = more binding, comparable within an allelic series). Also, the binding signal was 9.63 upbm affinity estimate (log intensity, higher = more binding, comparable within an allelic series) in the experiment with HOXC9 [6] and 6.38 upbm affinity estimate (log intensity, higher = more binding, comparable within an allelic series) in the experiment with ALX1 [7].

On to AGGGGCTC, for which the binding signal with HOXC9 [1] is 9.39 upbm affinity estimate (log intensity, higher = more binding, comparable within an allelic series); with HOXC9 [2] it was 9.62 upbm affinity estimate (log intensity, higher = more binding, comparable within an allelic series); with HOXD13 [8] it was 9.61 upbm affinity estimate (log intensity, higher = more binding, comparable within an allelic series); with HOXC9 [4] it was 9.46 upbm affinity estimate (log intensity, higher = more binding, comparable within an allelic series); with HOXD13 [9], 9.68 upbm affinity estimate (log intensity, higher = more binding, comparable within an allelic series); with HOXD13 [10], 9.7 upbm affinity estimate (log intensity, higher = more binding, comparable within an allelic series). Also, the binding signal with HOXC9 [6] was 9.6 upbm affinity estimate (log intensity, higher = more binding, comparable within an allelic series).

For the sequence ATGAACTA, the binding signal is 10.9 upbm affinity estimate (log intensity, higher = more binding, comparable within an allelic series) with HOXC9 [1]; 10.9 upbm affinity estimate (log intensity, higher = more binding, comparable within an allelic series) in the experiment with HOXC9 [2]; 10.9 upbm affinity estimate (log intensity, higher = more binding, comparable within an allelic series) in the experiment with HOXC9 [4].

For the sequence TCCAGGGA, the binding signal with HOXC9 [1] was 9.73 upbm affinity estimate (log intensity, higher = more binding, comparable within an allelic series); with NKX2-6, 9.47 upbm affinity estimate (log intensity, higher = more binding, comparable within an allelic series); with HOXC9 [2], 9.67 upbm affinity estimate (log intensity, higher = more binding, comparable within an allelic series); in the experiment with HOXC9 [4], 9.68 upbm affinity estimate (log intensity, higher = more binding, comparable within an allelic series); in the experiment with HOXC9 [6] it was 9.68 upbm affinity estimate (log intensity, higher = more binding, comparable within an allelic series).

Take CCTCCCAG: the binding signal in the experiment with HOXC9 [1] is 9.59 upbm affinity estimate (log intensity, higher = more binding, comparable within an allelic series); with HOXC9 [2], 9.7 upbm affinity estimate (log intensity, higher = more binding, comparable within an allelic series); with ALX3 [11], 7.74 upbm affinity estimate (log intensity, higher = more binding, comparable within an allelic series); with HOXC9 [4], 9.59 upbm affinity estimate (log intensity, higher = more binding, comparable within an allelic series); in the experiment with ALX3 [12] it was 7.69 upbm affinity estimate (log intensity, higher = more binding, comparable within an allelic series); with VAX1 [13] it was 7.07 upbm affinity estimate (log intensity, higher = more binding, comparable within an allelic series). Besides, the binding signal with ALX3 [14] is 7.76 upbm affinity estimate (log intensity, higher = more binding, comparable within an allelic series); in the experiment with HOXC9 [6], 9.67 upbm affinity estimate (log intensity, higher = more binding, comparable within an allelic series); with ALX3 [15] it was 7.74 upbm affinity estimate (log intensity, higher = more binding, comparable within an allelic series); with VAX1 [16] it was 7.13 upbm affinity estimate (log intensity, higher = more binding, comparable within an allelic series); with ALX3 [17], 7.72 upbm affinity estimate (log intensity, higher = more binding, comparable within an allelic series); in the experiment with VAX1 [18], 6.95 upbm affinity estimate (log intensity, higher = more binding, comparable within an allelic series).

With ACTAAATA, the binding signal in the experiment with HOXC9 [1] was 11.6 upbm affinity estimate (log intensity, higher = more binding, comparable within an allelic series); with HOXC9 [2], 11.5 upbm affinity estimate (log intensity, higher = more binding, comparable within an allelic series); with HOXC9 [4], 11.6 upbm affinity estimate (log intensity, higher = more binding, comparable within an allelic series).

For the sequence CTCCACGC, the binding signal is 9.69 upbm affinity estimate (log intensity, higher = more binding, comparable within an allelic series) with HOXC9 [1]; 9.61 upbm affinity estimate (log intensity, higher = more binding, comparable within an allelic series) in the experiment with HOXC9 [2]; 9.56 upbm affinity estimate (log intensity, higher = more binding, comparable within an allelic series) with MSX2 [19]; 9.6 upbm affinity estimate (log intensity, higher = more binding, comparable within an allelic series) with HOXC9 [4]; 9.47 upbm affinity estimate (log intensity, higher = more binding, comparable within an allelic series) with MSX2 [20]; 9.78 upbm affinity estimate (log intensity, higher = more binding, comparable within an allelic series) in the experiment with HOXC9 [6]. The binding signal with MSX2 [21] was 9.61 upbm affinity estimate (log intensity, higher = more binding, comparable within an allelic series).

For the sequence ACGTTGGG, the binding signal was 9.64 upbm affinity estimate (log intensity, higher = more binding, comparable within an allelic series) in the experiment with HOXC9 [1]; 9.44 upbm affinity estimate (log intensity, higher = more binding, comparable within an allelic series) with NKX2-6; 9.65 upbm affinity estimate (log intensity, higher = more binding, comparable within an allelic series) in the experiment with HOXC9 [2]; 9.64 upbm affinity estimate (log intensity, higher = more binding, comparable within an allelic series) with HOXC9 [4]; 9.77 upbm affinity estimate (log intensity, higher = more binding, comparable within an allelic series) in the experiment with HOXC9 [6].

As for AGCCGTGG, the binding signal in the experiment with HOXC9 [1] was 9.64 upbm affinity estimate (log intensity, higher = more binding, comparable within an allelic series); with HOXC9 [2], 9.68 upbm affinity estimate (log intensity, higher = more binding, comparable within an allelic series); with HOXD13 [8] it was 9.67 upbm affinity estimate (log intensity, higher = more binding, comparable within an allelic series); with HOXC9 [4], 9.58 upbm affinity estimate (log intensity, higher = more binding, comparable within an allelic series); in the experiment with HOXD13 [9], 9.7 upbm affinity estimate (log intensity, higher = more binding, comparable within an allelic series); with PROP1 [22], 6.79 upbm affinity estimate (log intensity, higher = more binding, comparable within an allelic series). Moreover, the binding signal was 6.82 upbm affinity estimate (log intensity, higher = more binding, comparable within an allelic series) in the experiment with PROP1 [23]; 9.83 upbm affinity estimate (log intensity, higher = more binding, comparable within an allelic series) with HOXD13 [10]; 9.77 upbm affinity estimate (log intensity, higher = more binding, comparable within an allelic series) with HOXC9 [6]; 6.72 upbm affinity estimate (log intensity, higher = more binding, comparable within an allelic series) with PROP1 [24].

As for AGGTGGGG, the binding signal with HOXC9 [1] is 9.9 upbm affinity estimate (log intensity, higher = more binding, comparable within an allelic series); in the experiment with HOXA2 [25], 7.38 upbm affinity estimate (log intensity, higher = more binding, comparable within an allelic series); with HOXC9 [2] it was 9.9 upbm affinity estimate (log intensity, higher = more binding, comparable within an allelic series); in the experiment with ALX3 [11], 7.84 upbm affinity estimate (log intensity, higher = more binding, comparable within an allelic series); with HOXC9 [4], 9.81 upbm affinity estimate (log intensity, higher = more binding, comparable within an allelic series); with HOXA2 [26], 10.4 upbm affinity estimate (log intensity, higher = more binding, comparable within an allelic series). For the same sequence, the binding signal with ALX3 [12] is 7.86 upbm affinity estimate (log intensity, higher = more binding, comparable within an allelic series); with ALX3 [14] it was 7.87 upbm affinity estimate (log intensity, higher = more binding, comparable within an allelic series); with HOXC9 [6] it was 9.81 upbm affinity estimate (log intensity, higher = more binding, comparable within an allelic series); in the experiment with ALX3 [15], 7.85 upbm affinity estimate (log intensity, higher = more binding, comparable within an allelic series); with HOXA2 [27] it was 10.4 upbm affinity estimate (log intensity, higher = more binding, comparable within an allelic series); in the experiment with ALX3 [17], 7.82 upbm affinity estimate (log intensity, higher = more binding, comparable within an allelic series). The binding signal with HOXA2 [28] was 7.26 upbm affinity estimate (log intensity, higher = more binding, comparable within an allelic series).
